# Data taken from PubChem BioAssay (EPA / NIEHS).
# Results filed as inconclusive are left out. Active and inactive are the calls of the source. The calls were made as follows: active = hit-call score of the fitted dose curve at least 0.9, where 1 is the maximum; inconclusive = response in the unintended direction; inactive = score below 0.9.
# Target: Bile acid receptor (Homo sapiens) (UniProt Q96RI1)
# Test: OT_FXR_FXRSRC1_1440: Odyssey Thera (OT) 24-hour HEK293T Protein-Complementation Assay for Farnesoid X receptor/SRC-1 Co-activator (AID 2283384)
# Summary of the method: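 Compounds are applied to human kidney HEK293T cells expressing bait and prey fused to reporter protein fragments; after 24 h, reconstituted reporter fluorescence is measured. Activity is fitted as signal gain over DMSO.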
# Sequence of Bile acid receptor (Homo sapiens) (Q96RI1 whole entry, looked up): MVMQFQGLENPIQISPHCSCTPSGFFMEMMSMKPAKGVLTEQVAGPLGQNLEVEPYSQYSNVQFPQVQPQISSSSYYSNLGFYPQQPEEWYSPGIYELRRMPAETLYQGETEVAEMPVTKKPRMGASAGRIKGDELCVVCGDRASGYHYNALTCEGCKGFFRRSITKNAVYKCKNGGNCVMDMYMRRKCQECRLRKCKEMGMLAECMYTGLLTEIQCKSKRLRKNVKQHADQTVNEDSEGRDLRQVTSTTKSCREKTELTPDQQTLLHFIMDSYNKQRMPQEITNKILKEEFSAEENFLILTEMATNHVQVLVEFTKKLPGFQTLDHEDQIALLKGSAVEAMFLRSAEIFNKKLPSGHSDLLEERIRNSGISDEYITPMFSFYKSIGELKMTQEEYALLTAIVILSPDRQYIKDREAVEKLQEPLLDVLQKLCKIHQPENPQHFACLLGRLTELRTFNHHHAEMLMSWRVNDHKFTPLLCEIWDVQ
row,Compound,outcome
1,CC12CCC(C1)C(C)(C)C2O (stereo unspecified),inactive
2,CC(=O)c1ccc2ccccc2c1,inactive
3,COc1ccc2[nH]cc(CCNC(C)=O)c2c1,inactive
4,CCC(=O)OC(C)(C)C1CC=C(C)CC1 (stereo unspecified),inactive
5,NC(=O)c1cccnc1,inactive
6,CC(=O)C1=C(C)[C@@H]2C[C@@]3(C1)[C@H](C)CC[C@H]3C2(C)C,inactive
7,c1ccc(Cc2ccccc2)cc1,inactive
8,CC(=O)CC(=O)N(C)C,inactive

# Target: Retinoic acid receptor RXR-alpha (Homo sapiens) (UniProt P19793)
# Test: OT_NURR1_NURR1RXRa_0480: Odyssey Thera (OT) 8-hour HEK293T Protein Complementation Assay for Nurr1/retinoid X receptor (RXR) (AID 2283385)
# Summary of the method: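 8 h compound exposure, HEK293T; Nurr1/RXRα fragment complementation; fluorescence intensity; positive fitting direction vs DMSO baseline.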
# Sequence of Retinoic acid receptor RXR-alpha (Homo sapiens) (P19793 whole entry, looked up): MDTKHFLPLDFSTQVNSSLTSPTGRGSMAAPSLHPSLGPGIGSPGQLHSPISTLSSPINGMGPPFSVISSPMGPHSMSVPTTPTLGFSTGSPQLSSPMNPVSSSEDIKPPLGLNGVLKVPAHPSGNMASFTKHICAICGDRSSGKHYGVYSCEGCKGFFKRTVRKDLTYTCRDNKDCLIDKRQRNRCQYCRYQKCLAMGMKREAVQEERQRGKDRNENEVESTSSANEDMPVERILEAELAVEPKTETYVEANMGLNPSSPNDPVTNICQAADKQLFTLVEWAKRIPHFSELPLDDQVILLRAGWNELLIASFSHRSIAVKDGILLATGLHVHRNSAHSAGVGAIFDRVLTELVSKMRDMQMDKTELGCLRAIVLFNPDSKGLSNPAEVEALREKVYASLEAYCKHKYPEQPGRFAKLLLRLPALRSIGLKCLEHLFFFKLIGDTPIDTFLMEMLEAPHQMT
Compound,AC50,outcome
CCCCCCCCCCCCN1CCOCC1,73.6 µM (active),
c1ccc2scnc2c1,,inactive
CN(C)C,,inactive
CCC(C)COC(=O)CC(C)C (stereo unspecified),,inactive
Cc1cccc(O)c1,,inactive
CCCC1CCC(=O)CC1,,inactive
CC12CCC(C1)C(C)(C)C2O (stereo unspecified),,inactive
CC(=O)c1ccc(O)cc1,,inactive
CC(O)CN (stereo unspecified),,inactive
CC(=O)Nc1cc(S(=O)(=O)O)cc2cc(S(=O)(=O)O)c(N=Nc3ccccc3)c(O)c12,22.9 µM (active),
CC(=O)OC(C)(C)C,,inactive
c1ccc(OCCOc2ccccc2)cc1,,inactive
C=CCCCCCCCCC(=O)OCC,,inactive
CCCCCCCC(=O)N(C)C,,inactive
COC(=O)C(C)Oc1ccc(Oc2ncc(C(F)(F)F)cc2Cl)cc1 (stereo unspecified),,inactive
CCC(C)C1CCCCC1=O (stereo unspecified),,inactive
NC(=O)c1cccnc1,,inactive
CC(=O)C1=C(C)[C@@H]2C[C@@]3(C1)[C@H](C)CC[C@H]3C2(C)C,72.4 µM (active),
CNC(=C[N+](=O)[O-])NCCSCc1ccc(CN(C)C)o1,,inactive
c1ccc(Cc2ccccc2)cc1,,inactive
C1CCCNCC1,,inactive
CCCCC(CC)COCCO (stereo unspecified),,inactive
CCCCOCCOCCOCCO,,inactive

# Target: Retinoic acid receptor RXR-alpha (Homo sapiens) (UniProt P19793)
# Test: OT_NURR1_NURR1RXRa_1440: Odyssey Thera (OT) 24-hour HEK293T Protein Complementation Assay for Nurr1/retinoid X receptor (RXR) (AID 2283386)
# Summary of the method: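 Interaction of Nurr1 with RXRα brings fused reporter fragments together in human HEK293T cells, restoring a functional reporter. Fluorescence intensity is measured 24 h after chemical treatment, and values are analysed in the positive direction against DMSO.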
row,Compound,outcome
1,CN(C)C(=O)Nc1ccccc1,inactive
2,CCCC1CCC(=O)CC1,inactive
3,NCCN1CCNCC1,inactive
4,CC12CCC(C1)C(C)(C)C2O (stereo unspecified),inactive
5,CC(=O)c1ccc2ccccc2c1,inactive
6,CC(=O)Nc1cc(S(=O)(=O)O)cc2cc(S(=O)(=O)O)c(N=Nc3ccccc3)c(O)c12,inactive
7,C=CCCCCCCCCC(=O)OCC,inactive
8,CCCCCCC(C)O (stereo unspecified),inactive
9,COC(=O)C(C)Oc1ccc(Oc2ncc(C(F)(F)F)cc2Cl)cc1 (stereo unspecified),inactive
10,C1CCCNCC1,inactive

# Target: Peroxisome proliferator-activated receptor gamma (Homo sapiens) (UniProt P37231)
# Test: OT_PPARg_PPARgSRC1_0480: Odyssey Thera (OT) 8-hour Protein-Complementation Assay for Peroxisome Proliferator-activated Receptor Gamma / SRC-1 Co-activator (AID 2283387);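 also: nuclear to cytoplasmic split Venus YFP fluorescence ratio reporting PPARg SRC-1 interaction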
# Summary of the method: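 Split-YFP (IFP1/IFP2) PPARg/SRC-1 reporter, HEK293T, 37 °C, 5% CO2; 8 h compound; formaldehyde fix + Draq5; high-content imaging, N/C ratio, ≥350 cells/image, positive direction vs DMSO.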
# Sequence of Peroxisome proliferator-activated receptor gamma (Homo sapiens) (P37231 whole entry, looked up): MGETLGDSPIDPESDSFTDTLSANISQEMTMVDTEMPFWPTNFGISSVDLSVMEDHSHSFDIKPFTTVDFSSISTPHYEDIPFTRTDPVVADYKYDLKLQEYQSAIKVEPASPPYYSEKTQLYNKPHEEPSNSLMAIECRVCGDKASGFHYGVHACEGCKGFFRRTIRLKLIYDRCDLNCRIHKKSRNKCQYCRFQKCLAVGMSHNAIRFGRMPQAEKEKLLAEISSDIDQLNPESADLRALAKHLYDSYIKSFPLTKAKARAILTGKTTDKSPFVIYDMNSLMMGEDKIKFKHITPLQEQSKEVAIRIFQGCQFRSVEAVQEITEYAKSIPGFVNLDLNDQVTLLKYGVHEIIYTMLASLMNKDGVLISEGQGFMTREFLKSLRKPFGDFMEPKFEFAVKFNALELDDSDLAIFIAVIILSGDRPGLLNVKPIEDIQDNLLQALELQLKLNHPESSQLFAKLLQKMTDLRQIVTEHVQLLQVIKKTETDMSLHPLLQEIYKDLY
row,Compound,outcome
1,CN(C)C(=O)Nc1ccccc1,inactive
2,CCCCCCCCCCCCN1CCOCC1,inactive
3,c1ccc2scnc2c1,inactive
4,CN(C)C,inactive
5,CCC(C)COC(=O)CC(C)C (stereo unspecified),inactive
6,Cc1cccc(O)c1,inactive
7,CCCC1CCC(=O)CC1,inactive
8,CCCCOCCOCCO,inactive
9,CC(C)N(c1ccccc1)C(C)C,inactive
10,CC12CCC(C1)C(C)(C)C2O (stereo unspecified),inactive
11,CC(=O)c1ccc(O)cc1,inactive
12,CC(O)CN (stereo unspecified),inactive
13,[Na+],inactive
14,CC(C)(C)c1ccc(S)cc1,inactive
15,CC(=O)c1ccc2ccccc2c1,inactive
16,CC(=O)Nc1cc(S(=O)(=O)O)cc2cc(S(=O)(=O)O)c(N=Nc3ccccc3)c(O)c12,inactive

row,Compound,outcome
1,COc1ccc2[nH]cc(CCNC(C)=O)c2c1,inactive
2,CCC(=O)OC(C)(C)C1CC=C(C)CC1 (stereo unspecified),inactive
3,c1ccc(OCCOc2ccccc2)cc1,inactive
4,C=CCCCCCCCCC(=O)OCC,inactive
5,CCCCCCCC(=O)N(C)C,inactive
6,CCCCCCC(C)O (stereo unspecified),inactive
7,COC(=O)C(C)Oc1ccc(Oc2ncc(C(F)(F)F)cc2Cl)cc1 (stereo unspecified),inactive
8,CN1CCc2cccc3c2[C@H]1Cc1ccc(O)c(O)c1-3,inactive
9,CCC(C)C1CCCCC1=O (stereo unspecified),inactive
10,NC(=O)c1cccnc1,inactive
11,CC(=O)C1=C(C)[C@@H]2C[C@@]3(C1)[C@H](C)CC[C@H]3C2(C)C,inactive
12,CNC(=C[N+](=O)[O-])NCCSCc1ccc(CN(C)C)o1,inactive
13,C1CCCNCC1,inactive
14,CCCCC(CC)COCCO (stereo unspecified),inactive
15,CCCCOCCOCCOCCO,inactive

# Target: Peroxisome proliferator-activated receptor gamma (Homo sapiens) (UniProt P37231)
# Test: OT_PPARg_PPARgSRC1_1440: Odyssey Thera (OT) 24-hour Protein-Complementation Assay for Peroxisome Proliferator-activated Receptor Gamma/ SRC-1 Co-activator (AID 2283388);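 also: nuclear to cytoplasmic ratio of reconstituted Venus YFP fluorescence in fixed imaged cells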
# Summary of the method: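 Protein-fragment complementation between PPARg and coactivator SRC-1 was measured by fluorescence imaging in transiently transfected HEK293T cells after 24 h treatment. Signal was quantified as N/C ratio in the 488 nm channel, with DMSO as negative control.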
row,Compound,outcome
1,CN(C)C(=O)Nc1ccccc1,inactive
2,CCCCCCCCCCCCN1CCOCC1,inactive
3,c1ccc2scnc2c1,inactive
4,CN(C)C,inactive
5,CCC(C)COC(=O)CC(C)C (stereo unspecified),inactive
6,Cc1cccc(O)c1,inactive
7,CCCC1CCC(=O)CC1,inactive
8,NCCN1CCNCC1,inactive
9,CCCCOCCOCCO,inactive
10,CC(C)N(c1ccccc1)C(C)C,inactive
11,CC12CCC(C1)C(C)(C)C2O (stereo unspecified),inactive
12,CC(=O)c1ccc(O)cc1,inactive
13,CC(O)CN (stereo unspecified),inactive
14,[Na+],inactive
15,CC(C)(C)c1ccc(S)cc1,inactive
16,CC(=O)c1ccc2ccccc2c1,inactive
17,CC(=O)Nc1cc(S(=O)(=O)O)cc2cc(S(=O)(=O)O)c(N=Nc3ccccc3)c(O)c12,inactive

row,Compound,outcome
1,COc1ccc2[nH]cc(CCNC(C)=O)c2c1,inactive
2,CC(=O)OC(C)(C)C,inactive
3,CCC(=O)OC(C)(C)C1CC=C(C)CC1 (stereo unspecified),inactive
4,c1ccc(OCCOc2ccccc2)cc1,inactive
5,C=CCCCCCCCCC(=O)OCC,inactive
6,CCCCCCCC(=O)N(C)C,inactive
7,CCCCCCC(C)O (stereo unspecified),inactive
8,COC(=O)C(C)Oc1ccc(Oc2ncc(C(F)(F)F)cc2Cl)cc1 (stereo unspecified),inactive
9,CN1CCc2cccc3c2[C@H]1Cc1ccc(O)c(O)c1-3,inactive
10,CCC(C)C1CCCCC1=O (stereo unspecified),inactive
11,NC(=O)c1cccnc1,inactive
12,CC(=O)C1=C(C)[C@@H]2C[C@@]3(C1)[C@H](C)CC[C@H]3C2(C)C,inactive
13,CNC(=C[N+](=O)[O-])NCCSCc1ccc(CN(C)C)o1,inactive
14,c1ccc(Cc2ccccc2)cc1,inactive
15,C1CCCNCC1,inactive
16,CCCCC(CC)COCCO (stereo unspecified),inactive
17,CCCCOCCOCCOCCO,inactive
